Inconclusive results are not listed. Calls of active or inactive are those of the source. The calls were made as follows: active = hit-call score of the fitted dose curve at least 0.9, where 1 is the maximum; inconclusive = response in the unintended direction; inactive = score below 0.9.

Estrogen receptor beta (Homo sapiens), sequence (Q92731 whole entry, looked up, the tested form may be a part): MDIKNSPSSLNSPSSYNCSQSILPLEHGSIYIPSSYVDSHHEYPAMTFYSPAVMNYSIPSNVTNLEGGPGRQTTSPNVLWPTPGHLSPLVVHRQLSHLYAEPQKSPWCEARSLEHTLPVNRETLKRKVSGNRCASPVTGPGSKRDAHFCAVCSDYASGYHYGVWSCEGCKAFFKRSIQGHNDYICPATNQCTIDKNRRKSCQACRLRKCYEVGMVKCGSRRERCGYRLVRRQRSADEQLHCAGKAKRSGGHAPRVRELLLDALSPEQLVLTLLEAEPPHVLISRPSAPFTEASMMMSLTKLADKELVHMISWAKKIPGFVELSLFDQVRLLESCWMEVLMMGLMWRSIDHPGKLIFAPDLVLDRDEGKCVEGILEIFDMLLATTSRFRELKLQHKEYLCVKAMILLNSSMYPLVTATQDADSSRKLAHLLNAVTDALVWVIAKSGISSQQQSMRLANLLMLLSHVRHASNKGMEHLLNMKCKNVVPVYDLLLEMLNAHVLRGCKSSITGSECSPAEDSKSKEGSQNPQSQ

The first experiment addresses Estrogen receptor beta (Homo sapiens) (UniProt Q92731). Kind of experiment: ATG_hERb_XSP1: Attagene TRANS-FACTORIAL Multi-Species (XSP1) HepG2 Assay for human Estrogen Receptor (ESR2) (AID 2283788). In a few lines:
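Multiplexed trans-activation in transfected HepG2: ERβ-Gal4 reporter transcripts after 24 h treatment, detected by RT-PCR plus capillary electrophoresis.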
Consider `C[C@]12C=CC3=C4CCC(=O)C=C4CC[C@H]3[C@@H]1CC[C@@H]2O`, for which the call was inactive.
As for `Clc1ccc(C(c2ccc(Cl)cc2)C(Cl)(Cl)Cl)cc1`, the compound was classed as inactive.
The same measure, in the same setting: under `CCCCCOC(=O)c1ccccc1C(=O)OCCCCC` stands “inactive”.

System in the next experiment: not listed separately
Kind of experiment: ATG_M_19_XSP1: Attagene TRANS-FACTORIAL Multi-Species (XSP1) HepG2 Assay for M19 Transcription Factor (Internal Marker) (AID 2283798). In a few lines: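 Readout is reporter mRNA induction quantified via RT-PCR, 6-FAM labeling, HpaI digestion and capillary electrophoresis, fitted in the positive direction versus DMSO baseline. Transfected HepG2 cells exposed 24 h, medium including 3 nM 6-alpha-fluorotestosterone.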
With `C[C@]12C=CC3=C4CCC(=O)C=C4CC[C@H]3[C@@H]1CC[C@@H]2O`, the outcome was inactive.
Turning to `CCCCOC(=O)c1ccccc1C(=O)OCc1ccccc1`, the compound was called inactive.
Same read-out and setting: under `CCC[CH2][Sn]([Cl])([CH2]CCC)[CH2]CCC` stands “inactive”; under `Clc1ccc(C(c2ccc(Cl)cc2)C(Cl)Cl)cc1`, “inactive”.
On the same count and under the same terms, under `Clc1ccc(C(c2ccc(Cl)cc2)C(Cl)(Cl)Cl)cc1` stands “inactive”.

System in a further experiment: not listed separately
The experiment can be described thus: ATG_M_32_XSP1: Attagene TRANS-FACTORIAL Multi-Species (XSP1) HepG2 Assay for M32 Transcription Factor (Internal Marker) (AID 2283799). In a few lines: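 Reporter transcripts from the M32 internal-control unit measured by RT-PCR, FAM labelling, HpaI digestion and capillary electrophoresis after 24 h compound exposure of transfected HepG2, 3 nM 6-alpha-fluorotestosterone included; DMSO baseline, positive-direction fit.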
As to `C[C@]12C=CC3=C4CCC(=O)C=C4CC[C@H]3[C@@H]1CC[C@@H]2O`, the compound was classed as inactive.
Still for that read-out and setting: under `CCCCOC(=O)c1ccccc1C(=O)OCc1ccccc1` stands “inactive”.
As for `Clc1ccc(C(c2ccc(Cl)cc2)C(Cl)Cl)cc1`, the compound was classed as inactive.
Still for that read-out and setting: under `Clc1ccc(C(c2ccc(Cl)cc2)C(Cl)(Cl)Cl)cc1` stands “inactive”; under `CCCCCOC(=O)c1ccccc1C(=O)OCCCCC`, “inactive”.

Source of the values: PubChem BioAssay (EPA / NIEHS).
